Screening data deposited in PubChem by several laboratories.
Calb biofilm kill: clotrimazole potentiators killing Candida biofilms, primary screen, with clotrimazole, Alamar Blue; C. albicans biofilm + clotrimazole; inhibition, % at 6 µM; actives 0.14% (n = 85,000); AID 834, 2007;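 active = inhibition above 20%; inactive = inhibition below 20%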;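 also: preformed 24 hr biofilms exposed to compound for 48 hr; 0% = biofilm without compound and 100% = blank killed by clotrimazole plus chlorhexidine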
sdo1 growth: growth rescue of sdo1-depleted yeast, primary screen, S. cerevisiae, bone marrow failure model | S. cerevisiae sdo1-depleted JHY4D growth rescue, OD600 30 h; hits give high values; pdr5 snq2 efflux-pump mutant strain | z-score at 10 µM | actives 0.21% (n = 140,000);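 active = z-score above 3 at both the 24 hr and the 30 hr optical density reads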;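 also: z-score against mean and SD of all compound wells on the same plate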
MRP-1 activ: H69AR viability gain despite doxorubicin, primary screen, MRP-1 activator project, H69AR cells, CellTiter-Glo; viability rescue; AID 799, 2007; actives 0.61% (n = 140,000); viability increase, % at 10 µM;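 active = viability gain under doxorubicin at or above a set limit, the compound median plus 3 SD, cut at about 4.7% in these data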;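 also: MRP-1 overexpressing cells given doxorubicin 25 µM after compound pretreatment; 18-22 h compound pretreatment then 72 h with doxorubicin before readout; 0% = doxorubicin-only wells and 100% = vehicle-treated cells without doxorubicin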
MRP resist rev: reversal of MRP1-mediated doxorubicin resistance, primary screen, H69AR cells, doxorubicin co-treatment. differential viability (reversal), % at 10 µM. actives 0.04% (n = 85,000). H69AR cells + 2 uM doxorubicin, CellTiter-Glo, 72 h. AID 602, 2007;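 active = viability drop by adding the cancer drug above about 55%, with treated viability meeting a 40% cutoff, limit read from the data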;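 also: viability without doxorubicin minus viability with 2 µM doxorubicin for each compound; larger differential means the compound sensitizes cells more to doxorubicin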
An asterisk follows results filed as active; . = no result shown. An excerpt weighted towards active compounds, which were near 0.98% of everything screened.

SMILES	Calb biofilm kill	sdo1 growth	MRP-1 activ	MRP resist rev
O=C(/C=C/c1ccccc1)n1cnnc1SC/C=C/c1ccccc1	.	-0.29	4.7*	.
Cc1cccc2sc(NC(=O)CSc3nc4ccccc4o3)nc12	52*	-1.5	-1	-6
Oc1cc(NCc2cccnc2)ccc1-c1nc2ccccc2o1	4	-1.5	5.0*	9
CCc1ccc(OCC(=O)Nc2ccc(-c3nc4ccccc4o3)c(O)c2)cc1	3	0.7	-1	3
COCCNCCCCOc1c(Cl)cc(C)cc1Br	.	0.51	-4	.
COCCNc1oc(-c2ccccc2Cl)nc1C#N	3	0.65	1	6
CCOc1ccccc1N(C(=O)c1snc(C(N)=O)c1N)C(C(=O)NCCC(C)C)c1ccco1 (centres undefined)	8	-1.2	5.3*	-10
COc1ccc(C(=O)NCc2ccccc2)cc1S(=O)(=O)N1CCCc2ccccc21	.	-1.1	5.4*	.
CC(C)C1Cc2c(sc3[nH]c(=S)n(Cc4ccccc4)c(=O)c23)CO1 (centres undefined)	1	-2.1	-1	-20
Cc1cc(C)c(NC(=O)C(C)c2cccc(C(=O)c3ccccc3)c2)c(C)c1 (centres undefined)	.	-1.5	0	.
O=C(Nc1ccc(OC(F)(F)F)cc1)c1n[nH]c(Cn2cncn2)n1	.	-0.02	4.9*	.
O=[N+]([O-])c1ccc2nnn(O)c2c1	.	1.4	-2	.
Cc1ccc(C(=O)Nc2nnc(C)s2)o1	.	0.1	9.0*	.
O=C(CN1C(=O)c2ccccc2C1=O)NCC1CCCO1 (centres undefined)	.	0.2	-2	.
Cc1c(-n2cc(C(=O)O)c(=O)c3cc(F)c(N4CCCC4)c(F)c32)c(=O)n(-c2ccccc2)n1C	9	.	.	15
O=c1cc(CNc2ccc(Br)cc2)nc2sccn12	.	-0.27	8.7*	.
CC(C)CCn1c(=O)c2ccccc2n2c(CN(C)Cc3ccccc3)nnc12	5	-1.5	-4	62*
COC(=O)Nc1cccn(Cc2c(Cl)cccc2Cl)c1=O	.	-0.37	1	.
COc1cccc(/C=N/NC(=O)CNC(=O)C2COc3ccccc3O2)c1O (centres undefined)	.	0.59	9.6*	.
Cc1ccc(C(=O)N2CCSCC2)cc1	-7	0.5	-2	8
COc1ccc(NS(=O)(=O)c2ccc3nc(COc4ccc5ccccc5c4)[nH]c3c2)cc1	.	0.12	-1	.
O=c1cc(-c2ccccc2Cl)oc2c([N+](=O)[O-])c(O)cc(O)c12	.	1.9	6.5*	.
O=C1c2cccc(OCc3ccc(F)cc3)c2CCN1Cc1ccc(F)cc1	.	-0.59	5.6*	.
CCn1nnc(NC(=O)c2ccc(-c3ccc(Cl)cc3)o2)n1	5	-0.32	-2	11
CNc1oc(-c2ccc(C)cc2)nc1P(=O)(c1ccccc1)c1ccccc1	.	-1.8	7.4*	.
SMILES	Calb biofilm kill	sdo1 growth	MRP-1 activ	MRP resist rev
Cc1nnc(NC(=O)CSc2nnc(Cc3cccn3C)n2-c2cccc(C(F)(F)F)c2)s1	24*	-0.18	-3	3
CCOc1ccc(C(C)=O)cc1N1C(=O)C2C3C=CC(C3)C2C1=O (centres undefined)	9	-0.16	-2	7
Cc1cc(NC(=O)CSc2nnnn2C)n(-c2ccccc2)n1	3	0.89	2	7
CSc1ncc(Cl)c(C(=O)Nc2nnc(SC)s2)n1	-2	-0.05	9.1*	1
CCSc1nnc(NC(=O)COc2ccccc2)s1	6	0.12	0	-6
CCOC(=O)C1=C(C)NC(C)=C(C(=O)OC)C1c1cccc(Cl)c1Cl (centres undefined)	10	-1.8	-1	-3
CCN(CC)S(=O)(=O)c1ccc(OC)c(NC(=O)CSc2cc(Cl)ccc2Cl)c1	.	-0.36	-2	.
CC1=NN(c2ccc(C)cc2C)C(=O)C1C(c1ccccc1O)C1C(=O)N(c2ccc(C)cc2C)N=C1C (centres undefined)	.	-0.06	5.6*	.
CN(Cc1ccccc1)c1oc(COc2ccccc2F)nc1C#N	-5	-1.9	7.4*	3
CCc1nnc(NC(=O)c2ccc(-c3ccc(Cl)cc3)o2)s1	4	0.3	7.2*	8
CNc1oc(-c2ccccc2Cl)nc1P(=O)(c1ccccc1)c1ccccc1	.	-1.3	4.7*	.
Cc1ccc(CC2SC(=O)NC2=O)cc1Cl (centres undefined)	2	0.86	4.8*	2
NC(=O)C1(N2CCCCC2)CCN(C(=O)c2cccn3c(=O)c4cc(Cl)ccc4nc23)CC1	2	0.76	5.6*	11
COc1ccc(C(=O)OC(C(=O)c2ccccc2)c2ccccc2)cc1 (centres undefined)	.	-0.99	-2	.
COc1ccc(OCc2nc3ccc(S(=O)(=O)Nc4ccccc4Cl)cc3[nH]2)cc1	.	-0.97	6.0*	.
